Sampled rows, rich in hits. Any-hit rate of the full collection: about 1.3%.
Vif-A3F inh: Vif-A3F binding inhibition; Potency, µM (top dose mostly 46.1 µM), inactives show at the top dose activity, negative = active; HeLa A3F-eYFP + Vif (tagged APOBEC3F with the HIV-1 protein that degrades it), YFP fluorescence increase; 0.2% of 390,000 active; note: potency is the fitted concentration of half-maximal effect; % of control where 0% means no effect; nearly all actives have a fitted effect of over 65% in size
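HeLa cells stably expressing Vif plus C-terminally eYFP-tagged A3F were seeded, incubated overnight at 37 deg C, dosed with compound, incubated overnight again at 37 deg C. Yellow fluorescence (Ex 488/Em 500-530) reported blocked Vif-mediated A3F-eYFP degradation.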
TRPML1 blocker: human mucolipin-1 channel inhibition; activity change, negative = inhibition, % (no concentration beside the values); AID 624415; TRPML1-inducible cells, Ca2+ dye fluorescence, FDSS; stronger effect = lower value; inhibition of EC80 agonist-evoked calcium signal; 0.02% of 390,000 active; Q9GZU1; in the data active = activity change below about -50%; inconclusive = between about -30% and that limit;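 note: stimulus is agonist 54-4 at its EC80 concentration; % is set by controls: 0 for no effect and ±100 for the full control effect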
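Calcium fluorescence in TRPML1-DL cells induced overnight with Tet: a 110 s read after compound pin addition, then a 110 s antagonist read after challenge with 54-4 at 4 uM final (EC80).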
ALOX12 inh: blocks human arachidonate 12S-lipoxygenase; P18054; purified 12hLO, xylenol orange hydroperoxide absorbance; Potency, µM (doses to about 108 µM), without a hit: at the top dose activity change, negative = inhibition, usual class: inhibitors; 1.1% of 580,000 active; AID 1671190; note: potency is the fitted concentration of half-maximal effect; % is set by controls: 0 for no effect and ±100 for the full control effect
Target sequence (P18054 whole entry, looked up): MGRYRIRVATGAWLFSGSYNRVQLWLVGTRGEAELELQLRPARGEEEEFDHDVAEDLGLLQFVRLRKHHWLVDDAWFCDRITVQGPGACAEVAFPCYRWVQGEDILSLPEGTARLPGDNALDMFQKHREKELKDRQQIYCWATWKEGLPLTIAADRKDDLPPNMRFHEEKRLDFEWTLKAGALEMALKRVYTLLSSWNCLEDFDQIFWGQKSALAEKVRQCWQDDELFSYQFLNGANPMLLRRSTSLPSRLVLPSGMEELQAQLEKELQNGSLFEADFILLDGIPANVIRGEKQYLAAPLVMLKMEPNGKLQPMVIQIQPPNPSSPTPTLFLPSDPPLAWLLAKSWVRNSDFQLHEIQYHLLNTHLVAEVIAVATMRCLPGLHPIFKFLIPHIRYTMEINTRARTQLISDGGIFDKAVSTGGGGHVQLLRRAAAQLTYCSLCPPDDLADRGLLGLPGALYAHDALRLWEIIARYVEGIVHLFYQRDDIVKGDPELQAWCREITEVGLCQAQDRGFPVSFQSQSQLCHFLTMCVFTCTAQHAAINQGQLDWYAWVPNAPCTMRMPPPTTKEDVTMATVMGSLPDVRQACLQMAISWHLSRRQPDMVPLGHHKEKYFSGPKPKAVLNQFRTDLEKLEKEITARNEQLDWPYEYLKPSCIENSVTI
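Purified human 12hLO (150 nM final) in 25 mM Hepes, 0.01% Triton X-100, pH 7.0 was preincubated 15 min at room temperature with compound. Then 40 uM arachidonic acid was added, 30 min. Hydroperoxide was read by Fe-XO absorbance ratio 573/405 nm.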
TRPML1 ag: agonists of human TRPML1 channel | TRPML1-expressing cells, Ca2+ dye fluorescence, FDSS | activation, % (test concentration not listed) | 0.12% of 410,000 active; in the data active = activation above about 50%; inconclusive = mostly about 30% to 49%; note: 0% is about no effect
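Tetracycline-induced TRPML1-DL cells are seeded and incubated overnight before loading with a no-wash Ca2+ dye and quencher. Agonist activity is taken from the 110 s fluorescence read following compound pin-transfer on an FDSS, before EC80 54-4 challenge.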
Vif-APOBEC3G blk: inhibitors of Vif-APOBEC3G interaction; HeLa A3G-eYFP + Vif (tagged APOBEC3G with the HIV-1 protein that degrades it), YFP fluorescence, overnight; Potency, µM (series often up to 46.1 µM), for the others: at the top dose activity, negative = active, usual class: inhibitors; 0.076% of 410,000 active; AID 602310; note: potency is the fitted concentration of half-maximal effect; % is set by controls: 0 for no effect and ±100 for the full control effect; nearly all actives have a fitted effect of over 60% in size
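HeLa cells stably expressing Vif and C-terminally eYFP-tagged A3G, seeded overnight at 37 deg C, then exposed to compound by pintool overnight at 37 deg C. Rise in yellow fluorescence (Ex 488/Em 500-530, Acumen) marks blocked Vif-driven A3G degradation.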
Glioma ERSR ind: ER stress response induction in glioma; U87-MG GRP78 promoter luciferase reporter, 16 h; AID 602332; 0.02% of 420,000 active; Potency, µM, for inactives: at the top dose activation, actives largely listed as activators; note: potency is the fitted concentration of half-maximal effect; series mostly up to about 76 µM; % of control where 0% means no effect; nearly all actives have a fitted effect of over 35% in size
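Stably transfected U87-MG human glioma cells carrying a GRP78-based luminescent sensor were seeded at 1000 cells/well, pin-dosed with compounds and incubated 16 h. Luciferase reagent was then added, and end-point luminescence was read after 10 min at room temperature.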
* hit, by the source's call; ? = inconclusive; . = not tested or not shown; ! = repeats disagree; [ ] = dose if it differs, or a comment. Unless noted, calls come from the whole dose curve; as a rule, active = well fitted curve in the direction sought with a large enough effect; inconclusive = small, poorly fitted or top-dose-only effect, or another doubt; inactive = no such curve, though single readings can be large; an effect the other way counts as inactive or inconclusive.

SMILES	Vif-A3F inh	TRPML1 blocker	ALOX12 inh	TRPML1 ag	Vif-APOBEC3G blk	Glioma ERSR ind
C=C(C)CSc1nnc(C(N)Cc2c[nH]c3ccccc23)o1 (stereo not given)	.	.	1.5%	.	.	.
Cc1cccc(N2C(=O)/C(=C/c3ccc(CN(CCC#N)S(C)(=O)=O)o3)C(=O)NC2=S)c1	3.1%	-6.7	12.6µM*	-0.1	0.4%	-1.0%
COc1cc(O)c(C(=O)O)c(-c2cc(O)c(O)cc2C)c1	-19.0%	-1.4	3.16µM*	-0.6	1.8%	3.3%
CC(=O)c1ccc(NC(=O)OC[C@H]2C[C@@H]3CCN2C[C@@H]3c2cc(C3CCCC3)nc(-c3ccncc3)n2)cc1	.	.	-29.5%	.	.	.
O=C(Cn1cc(C=C2C(=O)NC(=O)NC2=O)c2ccccc21)NCC1CCCO1 (stereo not given)	-8.9%	-2.9	12.6µM*	0.0	-0.7%	-1.6%
Cc1cccc(NC(=O)N2[C@H]3CC[C@@H]2c2cnc(-c4ccccc4)nc2C3)c1	.	.	15.5%	.	.	.
Cc1nn(CCC#N)c2c1P(=S)(N1CCCC1)OC(c1ccc(F)cc1)=N2 (stereo not given)	6.3%	4.1	22.4µM*	0.3	1.2%	-2.3%
C#C[C@H]1CN2CC[C@H]1C[C@@H]2CNC(=O)Nc1ccc(Oc2ccccc2)cc1	.	.	-13.1%[176 µM]	.	.	.
N#Cc1cn(C2OC(CO)C(O)C2O)c2ncnc(N)c12 (stereo not given)	-7.2%	2.5	-26.4%	-0.3	-12.6%	-4.8%
O=C1NC(=O)C(Sc2ccccc2[N+](=O)[O-])C(=O)N1	-7.1%	30.1	10µM*	1.8	-1.2%	-1.4%
CC(C)NC(=O)OC[C@H]1C[C@@H]2CCN1C[C@@H]2c1cc(C2CCCC2)nc(-c2ccncc2)n1	.	.	28.2µM*	.	.	.
CC[N+]12CCC(CC1)C(=C(c1ccccc1)c1ccccc1)C2	0.0%	4.2	-17.3%	0.0	-0.3%	-3.3%
COc1cc(NC(=O)OC[C@H]2C[C@@H]3CCN2C[C@@H]3c2cc(-c3ccc(N(C)C)cc3)nc(C)n2)cc(OC)c1	.	.	44.7µM*	.	.	.
COc1ccc(N2C(=O)NC(=O)/C(=C/c3cccc(OC(=O)c4cccs4)c3)C2=O)cc1Cl	0.1%	5.8	35.5µM*	-0.6	0.4%	-3.5%
COCOC1CCC2C3CCC4=CC(=O)CCC4=C3C=CC12C (stereo not given)	5.2%	-7.5	25.1µM*	-0.3	-4.9%	-0.9%
O=C(NC1CCCCC1)OC[C@H]1C[C@@H]2CCN1C[C@@H]2c1cc(C2CCCC2)nc(-c2ccncc2)n1	.	.	31.6µM*	.	.	.
CC(C)NC(=O)[C@H]1CN2CCC1C[C@@H]2Cn1cc(CCO)nn1 (stereo not given in full)	.	.	-26.1%[176 µM]	.	.	.
C[S+](=O)([O-])N1CCC2(CC1)C(=O)NN=C2c1cccnc1	.	.	14.3%[176 µM]	.	.	.
Nc1ccc2ccccc2c1	-11.4%	14.2	?	1.0	-7.1%	-3.5%
Cc1ccc(-n2c(C)cc(/C=C3/C(=O)NC(=O)N(C)C3=O)c2C)cc1	0.8%	21.3	-16.9%	1.5	-1.5%	-2.2%
C[n+]1c2cc(N)ccc2cc2ccc(N)cc21	-26.2%	?	?	104.4*	0.9%	?
C=C(C)C(Cc1c(OC)ccc(C(=O)/C=C/c2ccc(O)cc2)c1O)OO (stereo not given)	4.3%	.	20µM*	.	-27.9%	6.8%
Clc1ccc(C(c2ccc(Cl)cc2)n2cc[n+](CC(OCc3ccc(Cl)cc3Cl)c3ccc(Cl)cc3Cl)c2)cc1 (stereo not given)	5.5%	0.7	38.5µM*!	-0.4	5.1%	-14.8%
Cc1ccc(N2C(=O)NC(=O)/C(=C/c3ccc(OC(=O)c4cccs4)cc3)C2=O)cc1	-1.5%	8.1	44.7µM*	0.6	-0.2%	0.3%
O=C(Nc1cccc(C(F)(F)F)c1)OC[C@H]1C[C@@H]2CCN1C[C@@H]2c1cc(C2CCCC2)nc(-c2ccncc2)n1	.	.	50.1µM*	.	.	.
SMILES	Vif-A3F inh	TRPML1 blocker	ALOX12 inh	TRPML1 ag	Vif-APOBEC3G blk	Glioma ERSR ind
Cc1ccc(N2C(=O)NC(=O)/C(=C\c3ccoc3)C2=O)cc1	?	7.2	?	0.9	?	-6.3%
COc1ccc(OC)c(S(=O)(=O)N2[C@H]3CC[C@@H]2c2cnc(-c4ccccc4)nc2C3)c1	.	.	55.3%	.	.	.
Cc1ccnc(NS(=O)(=O)c2ccc(N=Cc3c(O)n(C)c(=O)n(C)c3=O)cc2)n1	7.9%	9.3	5.01µM*	0.4	1.2%	-4.5%
COCCNC(=O)c1c(NC(=O)c2ccc(Br)o2)n(Cc2ccccc2)c2nc3ccccc3nc12	11.2µM*	5.7	1.0%	2.3	?	-2.3%
C[N+]12CCC(CC1)C(=C(c1ccccc1)c1ccccc1)C2	?	-14.9	35.5µM*	1.8	-42.2%	-0.8%
Cc1cc(CN2CCCC3(C2)NC(=O)c2ccccc2O3)no1 (stereo not given)	.	.	-0.9%[176 µM]	.	.	.
NC(=O)c1cn(C2OC(CO)C(O)C2O)c2ncnc(N)c12 (stereo not given)	-10.9%	-17.5	17.8µM*!	-0.4	-5.4%	-8.1%
O=C(Cc1ccc(F)cc1F)N1CCN(Cc2ccccc2)CC(O)C1 (stereo not given)	.	.	59.4%	.	.	.
CCN1CCN(S(=O)(=O)c2ccc(Cl)c(C(=O)Nc3ccc(C(=O)N(CC)CC)cc3)c2)CC1	0.0%	-1.0	20µM*	-0.8	6.2%	-0.2%
CC(C)CCN1CCC(N2CCN(C(=O)Cc3ccccc3F)CC2)C1=O (stereo not given)	.	.	-5.7%	.	.	.
COc1ccccc1NC(=O)N1C[C@@H]2C[C@H](C1)c1c(C3CCCCC3)ccc(=O)n1C2	.	.	10.2%[176 µM]	.	.	.
Cc1noc(C)c1CN1CCCCC1c1cccnc1 (stereo not given)	.	.	1.9%	.	.	.
COc1cc(/C=C2\C(=O)NC(=O)N(c3ccccc3)C2=O)cc(OC)c1O	-17.1%	-4.6	?	1.3	0.7%	-4.6%
CN(C)Cc1cn(C[C@H]2C[C@@H]3CCN2C[C@@H]3C(=O)NCc2ccc(F)cc2)nn1	.	.	31.6%[176 µM]	.	.	.
O=C1NC(=O)C(=Cc2ccc(Sc3ccccc3)o2)C(=O)N1	-30.7%	4.5	?	0.0	?	-16.1%
COc1ccc(N2C(=O)/C(=C/c3cc(C)n(-c4ccc(C)cn4)c3C)C(=O)NC2=S)c(OC)c1	-16.4%	-3.7	35.5µM*	0.5	-7.2%	1.5%
CC1(O)CCC2C3CCC4=CC(=O)CCC4=C3C=CC21C (stereo not given)	-1.2%	-9.7	-11.0%	0.6	0.2%	-2.9%
COc1ccccc1NC(=O)Nc1ccc2n(c1=O)C[C@H]1C[C@@H]2CN(C2CCOCC2)C1	.	.	12.6µM*	.	.	.
O=C1NC(=O)N(c2ccc(Cl)cc2)C(=O)/C1=C\c1ccc(Sc2nc3ccccc3[nH]2)o1	?	14.6	8.91µM*	28.2	-27.4%	3.6%
